Measurements from PubChem BioAssay AID1626 (SRMLSC, 2009).
About 2,000 (0.91%) of roughly 220,000 compounds were called active. Another 2% or so got no clear call; they are omitted. These entries were drawn from the full list. Measured potencies and affinities stand elsewhere. A number with no mark means an inactive call. No stated cut-off is given here; in the data, inconclusive means inhibition above about 80% without an active follow-up result; inactive means below that; test concentration not stated here.

Assay: M. tuberculosis H37Rv growth inhibitors, H37Rv strain (AID 1626);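 further: bacteria incubated seven days before Alamar blue readout; 0% = bacteria only wells and 100% = bacteria with antibiotic wells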
Settings: stronger effect = higher value, concentration not given here

SMILES	inhibition [%]
CC(=O)Nc1ccc(NC(=O)COc2ccc3c(c2)CCC3)cc1	10.5
CCc1ccc(CN(C)CC(=O)Nc2ccc3c(c2)CCC3)cc1	48
COc1ccc(CC(=O)Nc2ccc3c(c2)CCC3)cc1	9.72
COc1cccc(NC(=O)COc2ccc3c(c2)CCC3)c1	74.3
Cc1cc(C(=O)Cn2nc(C(=O)O)c3ccccc3c2=O)c(C)n1CCc1ccc(F)cc1	3.54
CC(C)OCCCNC(=O)Nc1cccc2ccccc12	-3.82
CCOC(=O)c1c(NC(=O)COc2cccc3c2CCN(C)C3=O)sc2c1CCC2	31.8
C/C(N)=C(/C#N)C(=O)COC(=O)c1ccccc1Oc1ccccc1	-2.05
O=C(Nc1ccc(N2CCN(C(=O)c3ccc(Cl)cc3)CC2)cc1)c1cc2ccccc2o1	-12.4
O=C(Nc1ccc(N2CCN(C(=O)c3ccccc3)CC2)cc1)c1cc2ccccc2o1	9.58
O=C(Nc1ccc(N2CCN(C(=O)c3ccco3)CC2)cc1)c1ccccc1	7.16
O=C(Nc1ccc(N2CCN(C(=O)c3ccccc3)CC2)cc1)c1ccc(Br)o1	19.7
O=C(Nc1ccc(N2CCN(C(=O)c3ccc(Cl)cc3)CC2)cc1)c1ccc2c(c1)OCCO2	-4.15
O=C(Nc1ccc(N2CCN(C(=O)c3ccco3)CC2)cc1)c1ccco1	-0.76
Cc1ccc(-c2nn(-c3ccccc3)cc2/C=C/C(=O)OCC(=O)NC2CC2)o1	6.54
Cc1cc(C)n(-c2ccc(C(=O)Nc3cccnc3Cl)cc2)n1	-2.86
CS(=O)(=O)N1CCc2cc(NC(=O)c3ccc(Cl)cc3Cl)ccc21	-3.19
COc1ccc(/C=N/NC(=O)C2C3CCCCC32)cc1OC (configuration not stated)	1.66
CCOc1ccc(Br)cc1S(=O)(=O)Nc1ccc(C(=O)Nc2ccc(C)cc2)cc1	1.51
CN1C(C(=O)NCC2CC2)CC2Cn3c(nc4cc5ccccc5cc43)C21 (configuration not stated)	-9.29
N#CC(Nc1ccccc1)c1ccccc1OCc1ccccc1 (configuration not stated)	5.52
COc1ccccc1NC(C#N)c1ccccc1OCc1ccccc1 (configuration not stated)	5.14
CC(=O)n1c2ccccc2c2c1c1ccccc1n2C	6.42

SMILES	inhibition [%]
CC(C)OC(=O)CC1C(=O)NCCN1C(=S)NC(=O)c1ccccc1 (configuration not stated)	3.87
Cc1ccc(C)n1-c1ccc(N2CCOCC2)c(Br)c1	4.43
COC(=O)c1ccc(C(=O)OC)c(NC(=O)CN2CCN(c3ccccc3OC)CC2)c1	72.2
COC(=O)c1ccc(C(=O)OC)c(NC(=O)CN2CCN(c3ccc(OC)cc3)CC2)c1	13.8
O=C1OCc2cc(N=Nc3c(O)[nH]c(=O)[nH]c3=O)ccc21	-9.19
COc1c(/C=N/NS(=O)(=O)c2ccc(C)cc2)c(CCN(C)C(C)=O)cc2c1OCO2	-0.76
CCn1c(SCC(=O)c2cccs2)nnc1-c1ccco1	-18.1
Cc1cccc(Nc2nc(N)c([N+](=O)[O-])c(NCc3ccco3)n2)c1	22.5
Nc1nc(Nc2ccc(Cl)cc2)nc(NCc2ccco2)c1[N+](=O)[O-]	18.8
Cc1nn(C)c2c(=O)c(=O)c2n(C)[nH]1	-3.16
CC(C)CCNC(=O)c1onc(CSc2ccccc2)c1C(=O)NCCC(C)C	19
CCn1c(COc2ccc(C)cc2)nnc1SCC(=O)NNC(=O)c1ccc(OC)cc1	4.68
S=c1[nH]nc(-c2cccnc2)n1/N=C/c1ccccc1	-12.5
CCN1CCN(Cc2ccc(NC(=O)c3ccc(C)c(NC(=O)c4ccc5n[nH]nc5c4)c3)cc2C(F)(F)F)CC1	-11
CCN1CCN(Cc2ccc(NC(=O)c3cc(NC(=O)N4CCNC4=O)cc(OC)c3)cc2C(F)(F)F)CC1	-1.27
CCN1CCN(Cc2ccc(NC(=O)c3cc(NC(=O)c4ccc5n[nH]nc5c4)cc(OC)c3)cc2C(F)(F)F)CC1	-1.88
CCN1CCN(Cc2ccc(NC(=O)c3cc(NC(=O)c4ccno4)cc(OC)c3)cc2C(F)(F)F)CC1	14.6
CCN1CCN(Cc2ccc(NC(=O)c3ccc(C)c(NC(=O)c4ccnnc4)c3)cc2C(F)(F)F)CC1	-3.04
CCN1CCN(Cc2ccc(NC(=O)c3cc(NC(=O)c4nccnc4N)cc(OC)c3)cc2C(F)(F)F)CC1	6.4
Cc1cc(C)cc(NC(=O)CN2C(=O)NC(C)(c3ccccc3)C2=O)c1 (configuration not stated)	1.34
COc1ccc(-c2nn(-c3ccccc3)cc2/C=C2/SC(=S)N(Cc3ccco3)C2=O)c(C)c1	-0.21
Cc1sc(NC(=O)c2ccccc2F)c(CN2CCCCC2)c1C	7.51
CCOc1ncccc1C(=O)OCC(=O)c1ccccc1	-3.62

SMILES	inhibition [%]
COc1ccc(CNC(=O)COC(=O)C2=COCCO2)cc1	46.3
CCN(CC(=O)Nc1ccc(NC(C)=O)cc1)CC(=O)Nc1ccccc1C(=O)c1ccccc1	2.54
CC(=O)c1ccn(S(=O)(=O)c2ccccc2)c1	4.75
CC1(C)Cc2c(cnn2-c2ccccc2)-c2c1c1ccccc1n2CC(O)CBr (configuration not stated)	8.54
CC1(C)Cc2c(cnn2-c2ccccc2)-c2c1c1ccccc1n2CC(O)CCl (configuration not stated)	2.97
O=C(Nc1ccc(Cl)cn1)c1ccc(-c2ccc(Cl)c(Cl)c2)o1	9.55
COc1cc2nc(-c3ccccc3)nc(N3CCCC3)c2cc1OC	7.03
COc1cc2nc(Cl)nc(N3CCCCC3)c2cc1OC	1.6
O=c1c2ccccc2nc(SCc2ccncc2)n1CC1CCCO1 (configuration not stated)	4.12
CSc1ccccc1NC(=O)Nc1ccc(F)c(Cl)c1	1.15
O=C(Nc1ccc(F)cc1)Nc1csc2ccccc12	57.9
O=C(Nc1ccccc1)Nc1csc2ccccc12	14.7
O=C(Nc1ccc(F)cc1F)Nc1ccc(F)cc1F	-3.43
CCc1ccc(C2C3=C(CC(C)(C)CC3=O)OC3=C2C(=O)CC(C)(C)C3)cc1	-1.37
O=c1[nH]c(/C=C\c2cccnc2)c([N+](=O)[O-])c(=O)[nH]1	-10.6
C/C=C/C(=O)OCC(=O)Nc1nc2ccc(C)cc2s1	-7.77
COc1cccc(C(=O)NNC(=O)C2CC(C)=C(C)CC2C(=O)O)c1 (configuration not stated)	-6.84
O=C(NC1CCSC1=O)c1ccc(Oc2ccc(F)cc2)nc1 (configuration not stated)	0.17
CCCn1nc2cc(C(=O)NCC34CC5CC(CC(C5)C3)C4)ccc2c1OCC	5.26
COc1ccc(Br)cc1CNC(=O)C1CCN(S(=O)(=O)N2CCCC2)CC1	-4.95
Cc1ccccc1NCc1ccc(O)c2ncccc12	5.07
Cc1cccnc1NCc1ccc(O)c2ncccc12	-8.13
Cc1ccc(S(=O)(=O)Nc2ccc(O)c3ncccc23)cc1	-2.86

SMILES	inhibition [%]
CCS(=O)(=O)c1ccc(OC)c(N=Nc2ccc(O)c3ncccc23)c1	4.79
COc1ccccc1N=Nc1[nH]c2ccc(C)cc2c1O	9.9
CCS(=O)(=O)c1ccc(N=Nc2ccc(O)c3ncccc23)c(OC)c1	-3.16
Oc1ccc(N=Nc2ccc3c(c2)OCCO3)c2ncccc12	41
Cc1ccc(NCc2ccc(O)c3ncccc23)cc1C	9.65
Cc1ccc(-c2nc(C=Nc3cccc(C)c3)c(O)o2)cc1	1.48
CCn1c(SCC(=O)Nc2cc(C)on2)nnc1-c1c[nH]c2ccccc12	-1
CSc1ccccc1NC(=O)COC(=O)c1ccccc1Cc1ccccc1	7.08
N#CC1=C2N=C(N)c3ccccc3N2C2=C(C(=O)CCC2)C1c1ccc(Cl)cc1 (configuration not stated)	-9.07
Cc1ccc(C(=O)Nc2ccc(N3CCN(S(C)(=O)=O)CC3)cc2)cc1C	-8.49
C=CCOc1ccc(/C=C2\C(=N)N3N=C(S(=O)(=O)CC)SC3=NC2=O)cc1OC	-2.08
O=C(c1ccco1)N1CCN(CCCCN2C(=O)c3ccccc3C2=O)CC1	-5.13
CC1CN(C(=O)c2cc(F)c(F)cc2Cl)CC(C)O1 (configuration not stated)	-4.24
Clc1ccccc1CN1CCN(CCCc2ccccc2)CC1	6.37
c1ccc(C(OCCN2CCNCC2)c2ccccc2)cc1	-7.41
Fc1ccc(C(OCCN2CCCC2)c2ccc(Br)cc2)cc1 (configuration not stated)	11.1
Fc1ccc(C(OCCN2CCCC2)c2ccc(F)cc2)cc1	3.27
COc1ccc(C(C)=O)cc1COC(=O)C(CO)NS(=O)(=O)c1ccc(Br)cc1 (configuration not stated)	7.85
Cc1ccc(C(=O)N2CCN(c3cc4c(cc3[N+](=O)[O-])n(C)c(=O)n4C)CC2)cc1	-9.29
CC(C)Sc1nc2c(c(=O)[nH]c(=O)n2C)n1Cc1ccc(Cl)cc1	11.2
O=c1c2ccccc2c(-c2ccccc2)nn1-c1ccccc1	8.6
CC(C)NC(=O)C(=O)NC1CCCCCC1	-2.43
O=[N+]([O-])c1ccc(N/N=C/c2cn(-c3ccccc3)nc2-c2ccccc2)cc1	30.5
